PLK1 PBD block – blocks phosphopeptide binding to human PLK1 polo-box domain. P53350. Plk1 PBD binding of FITC phosphopeptide, fluorescence polarization. Potency, µM, usual class: inhibitors. actives 2.8% (n = 360,000). AID 720504; further: series mostly up to about 57 µM; nearly all actives have a fitted effect of over 65% in size
Target sequence (P53350 whole entry, looked up, the tested form may be a part): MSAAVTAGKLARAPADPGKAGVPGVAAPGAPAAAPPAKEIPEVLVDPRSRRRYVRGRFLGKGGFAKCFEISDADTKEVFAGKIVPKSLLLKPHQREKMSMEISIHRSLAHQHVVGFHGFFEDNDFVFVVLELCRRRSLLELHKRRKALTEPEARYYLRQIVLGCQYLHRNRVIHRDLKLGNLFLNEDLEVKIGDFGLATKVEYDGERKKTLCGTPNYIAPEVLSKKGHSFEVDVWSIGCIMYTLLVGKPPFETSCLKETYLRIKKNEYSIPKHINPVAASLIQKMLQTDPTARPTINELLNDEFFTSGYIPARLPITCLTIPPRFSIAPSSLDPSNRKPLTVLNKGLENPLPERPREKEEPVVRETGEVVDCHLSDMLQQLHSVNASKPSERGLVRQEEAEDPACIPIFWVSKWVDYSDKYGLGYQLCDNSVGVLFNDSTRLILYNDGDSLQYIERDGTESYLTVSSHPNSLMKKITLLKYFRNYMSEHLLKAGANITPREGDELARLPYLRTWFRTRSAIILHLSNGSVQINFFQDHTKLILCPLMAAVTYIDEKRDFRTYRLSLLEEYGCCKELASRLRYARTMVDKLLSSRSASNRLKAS
12-LOX inh – blocks human arachidonate 12S-lipoxygenase. Potency, µM (series often up to 108 µM), hits mostly inhibitors. P18054. actives 1.1% (n = 580,000). purified 12hLO, xylenol orange hydroperoxide absorbance
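Purified human 12hLO at 150 nM in 25 mM Hepes, 0.01% Triton X-100, pH 7.0, preincubated 15 min at room temperature with compound. Reaction started with 40 uM arachidonic acid, 30 min at room temperature. Hydroperoxide measured by Fe-xylenol orange, 573/405 nm absorbance ratio.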
KAT2A inh – inhibitors of human GCN5L2 histone acetyltransferase; Q92830; GCN5L2 HAT assay, ThioGlo1 CoA-SH fluorescence; Potency, µM (titrated, usually from 58.9 µM), usual class: inhibitors; actives 0.21% (n = 390,000)
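Compounds, pin-transferred from DMSO stocks, meet 20nM GCN5L2 for 15 min before the reaction begins with H3(1-25) peptide (75uM) and acetyl-CoA (70uM). Thiol-reactive ThioGlo1 reports CoA release over 20 min at room temperature.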
VDR inh – blocks the human vitamin D receptor; actives 0.93% (n = 400,000); Potency, µM, usual class: inhibitors; VDR-SRC2-3 peptide fluorescence polarization, 2 h; P11473
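Signal is fluorescence polarization, reporting how far test compounds block the interaction of VDR with the SRC2-3 coregulator peptide after a 2 h room-temperature incubation.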
TbPYK confirm – Trypanosoma brucei pyruvate kinase inhibition, cherry-pick confirmation | AID 720569 | shares compounds with PLK1 PBD block | Potency, µM (titrated, usually from 76.9 µM), actives largely listed as inhibitors | actives 67% (n = 890) | recombinant TbPYK, Kinase-Glo ATP luminescence; further: nearly all actives have a fitted effect of over 70% in size
TbPYK orthogonal – orthogonal confirmation of Trypanosoma brucei pyruvate kinase inhibitors | shares compounds with PLK1 PBD block | recombinant TbPYK, ADP-Glo luminescence, 60 min | Potency, µM (titrated, usually from 76.9 µM), most hits filed as inhibitors | actives 62% (n = 890) | AID 720584; further: nearly all actives have a fitted effect of over 75% in size
Hits are given with their value; – = inactive; ? = inconclusive; · = no result shown; [ ] = remark or other dose. The list is not random: actives were taken first. Their share in the collection is about 3%. The call rests on the fitted dose curve; in most records, active means well fitted curve in the direction sought with a large enough effect; inconclusive means small, poorly fitted or top-dose-only effect, or another doubt; inactive means no such curve, though single readings can be large; an effect the other way counts as inactive or inconclusive.

SMILES	PLK1 PBD block	12-LOX inh	KAT2A inh	VDR inh	TbPYK confirm	TbPYK orthogonal
Cc1ncc2c(n1)C[C@@H]1CC[C@H]2N1C(=O)Nc1ccc2c(c1)OCCO2	·	–	·	·	·	·
O=C1NC(=O)N(Cc2ccccc2)C(=O)/C1=C\c1ccco1	2.12µM	?	?	–	31.6µM	?
O=C1NC(=O)N(c2ccc(F)cc2)C(=O)/C1=C/c1ccsc1	6.7µM	–	–	?	?	–
CCOC(=O)CSCCOc1ccc(C=C2C(=O)NC(=O)NC2=O)cc1OC	8.4µM	–	–	?	16µM	?
COc1ccc(S(=O)(=O)N(C)C[C@H]2OCCCC[C@H](C)Oc3ccc(N(C)C)cc3C(=O)N([C@H](C)CO)C[C@@H]2C)cc1	–	–	·	·	11µM	?
CC(C)CCOc1cccc(CCN)c1	·	–	·	·	·	·
c1ccc2c(c1)cc1ccc3cccc4ccc2c1c34	–	–	·	–	·	·
CCOc1ccccc1N1C(=O)NC(=O)/C(=C/c2ccc3c4c(cccc24)CC3)C1=O	6.7µM	–	–	?	?	?
Cc1cc(C=C2C(=O)NC(=O)NC2=O)c(C)n1-c1ccc2c(c1)OCO2	–	?	–	–	·	·
COc1ccc(OC)c(N2C(=O)NC(=O)/C(=C\c3ccc([N+](=O)[O-])s3)C2=O)c1	2.7µM	?	?	?	2.8µM	?
O=C1NC(=O)C(=Cc2cc3c(cc2[N+](=O)[O-])OCO3)C(=O)N1	13µM	?	–	40µM	8.9µM	?
Cc1c(CC(=O)N2CCN(Cc3ccccc3)CC2)c(=O)oc2cc(O)ccc12	·	–	·	·	·	·
CC(C)CCN1CCCC2(CC(c3ccccn3)=NO2)C1 (centres undefined)	·	–[12.5 µM]	·	·	·	·
Cc1ccc(CN2C[C@@H]3C(=O)N(C)C(=O)[C@@H]3C2)o1	·	–	·	·	·	·
Clc1ccc(C2NCc3ccccc3-n3cccc32)cc1 (centres undefined)	·	–	·	·	·	·
CCN(CC)C[C@H]1CN2CC[C@H]1C[C@@H]2CNC(=O)NC(C)C	·	–	·	·	·	·
O=c1[nH]c(O)c(/C=C2\C=NN=C2c2ccccc2)c(=O)[nH]1	3.55µM	?	–	?	11.2µM	31.6µM
Cc1ccccc1NC(=O)CCl	–	–	–	–	·	·
Cc1cc(/C=C2\C(=O)NC(=O)N(c3ccccc3F)C2=O)c(C)n1-c1cc(C(=O)O)cc(C(=O)O)c1	?	?	–	–	·	·
COc1cc(/C=C2\C(=O)NC(=O)N(c3ccccc3)C2=O)cc(OC)c1OC	13µM	?	–	?	?	?
C=CCn1cc(C=C2C(=O)N(C)C(=O)N(C)C2=O)c2ccccc21	–	–	–	–	·	·
COc1cc(/C=C2/C(=O)NC(=O)N(c3ccc(C)cc3)C2=O)cc(OC)c1OC	12µM	?	–	?	?	?
Cc1ccc(-c2nn(Cc3ccccc3)cc2C=O)cc1	–	–	–	–	·	·
CN1C(=O)NC(=O)/C(=C/c2ccc([N+](=O)[O-])o2)C1=O	4.7µM	–	–	71µM	8.9µM	?
O=C(Cc1cccc(F)c1)N1CCC2(CC1)NCc1ccccc1-n1ccnc12	·	–	·	·	·	·
SMILES	PLK1 PBD block	12-LOX inh	KAT2A inh	VDR inh	TbPYK confirm	TbPYK orthogonal
O=C1CS(=O)C2(CCNCC2)N1c1ccccc1 (centres undefined)	·	–	·	·	·	·
COc1ccc(OCC(=O)N2CCN(Cc3c[nH]c4ccccc34)CC2)cc1	–	?	–	–	·	·
CC(=O)n1cc(C=C2C(=O)NC(=O)NC2=O)c2ccccc21	4.23µM	?	–	?	22.4µM	35.5µM
CCOC(=O)c1c(C)n(Cc2ccc(F)cc2)c2ccc(O)cc12	–	–	–	–	?	18µM
O=C1NC(=O)C(=Cc2ccccc2[N+](=O)[O-])C(=O)N1	12µM	?	·	?	8.9µM	28µM
CN1C(=O)C(=Cc2ccccc2Oc2ccc(Cl)c(F)c2)C(=O)N(C)C1=O	4.2µM	?	–	28µM	?	–
CN(C)C(=O)[C@H]1CN2CCC1C[C@@H]2Cn1cc(-c2cccc(O)c2)nn1 (some centres undefined)	·	–	·	·	·	·
